# Results: PubChem BioAssay AID492998 (Southern Research Specialized Biocontainment Screening …, 2010)
# In all, about 2,300 compounds went through this assay and about 550 (24%) were called active. These entries were drawn from the full list. Measured potencies and affinities stand elsewhere. Unmarked numbers belong to inactive results. The rule behind the calls is not given here.
# Test: Vero E6 cell cytotoxicity, dose response, cytotoxicity control for non-replicating M. tuberculosis project, secondary assay (AID 492998);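 note: 100% = vehicle-treated cells and 0% = background wells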
# Conditions: series mostly up to 20 µM; viability: at the top concentration
row,SMILES,viability [%]
1,Cc1cc(C)n(C(=O)c2ccc([N+](=O)[O-])cc2[N+](=O)[O-])n1,96.6
2,CC(=O)c1ccc(Sc2nnnn2-c2ccccc2)c([N+](=O)[O-])c1,75
3,CC(=O)Nc1ccc(NC(=O)c2cc([N+](=O)[O-])cc([N+](=O)[O-])c2)cc1,83.2
4,O=C(NCc1cccs1)c1ccc([N+](=O)[O-])cc1,106
5,COc1ccc2cc(C(=O)NCc3ccccc3)c(=O)oc2c1,108
6,CC(C)OC(=O)c1cc(C(=O)c2cc(Cl)ccc2O)coc1=N,109
7,O=C(NNc1ccc([N+](=O)[O-])cc1)C1CC1c1ccccc1 (stereo not drawn),100
8,CC(C)(C)c1ccc(OCCC(=O)OCC(=O)NC2CC2)cc1,108
9,O=C(Oc1ccc(F)cc1)c1ccc2c(=O)n3c(nc2c1)CCC3,98.7
10,COC(=O)c1ccc(N2CCN(CCNC(=O)Nc3ccc(OC)cc3)CC2)cc1,110
11,C#CCSc1nnc(-c2ccc(O)cc2)o1,103
12,C#CCSc1nnc(-c2ccc(C)cc2)o1,97.5
13,Cc1cc(Cl)ccc1N(CC(=O)NCc1ccccc1)S(C)(=O)=O,108
14,CCCCn1nnc(NC(=O)COc2ccc(Cl)c(C)c2)n1,107
15,O=C(COC(=O)CCc1c[nH]c2ccccc12)NCc1ccc2c(c1)OCO2,106
16,COc1ccc(OC(=O)CCc2c[nH]c3ccccc23)cc1,89.6
17,N#Cc1ccc(COC(=O)CCc2c[nH]c3ccccc23)cc1,98
18,O=C(COC(=O)CCc1c[nH]c2ccccc12)NCc1ccc(Cl)cc1,96.6
19,C=Cc1cccc(NC(=O)COc2ccccc2)c1,95.2
20,COc1ccc(Cc2nnc(SCc3ccc([N+](=O)[O-])cc3)o2)cc1,90.6
21,Cc1[nH]nc2c1C(c1ccc(-c3ccc(Cl)cc3)o1)C(C#N)=C(N)O2 (stereo not drawn),85.1
22,O=C1/C(=C/c2ccco2)CCC1C1CCCC1 (stereo not drawn),99.2
23,CC(NC(=O)COc1ccccc1F)C1CC2CCC1C2 (stereo not drawn),93.9
24,CCOC(=O)c1ccc(NC(=O)CCSCCc2ccccn2)cc1,102
25,CCOc1ccc(-c2nc3ccccc3c(=O)o2)cc1,87

row,SMILES,viability [%]
1,CCOC(=O)N1CCC(NS(=O)(=O)c2cc3c(cc2Cl)NC(=O)CO3)CC1,106
2,CCCNC(=O)N1CCC(c2ccc3c(c2)OCO3)CC1,96.4
3,COc1ccc(C2(O)CCN(CCCCOc3ccccc3)CC2)cc1,101
4,OCC1(CCOc2ccccc2)CCN(Cc2cc(Cl)ccc2O)CC1,99.6
5,COc1cccc2cc(C(=O)c3ccc([N+](=O)[O-])cc3)oc12,105
6,CC1COC(=O)C(NNc2ccc(Cl)c(Cl)c2)=N1 (stereo not drawn),101
7,CC(=O)Nc1cccc(-c2nc3ccccc3c(=O)o2)c1,113
8,CC(C)Cc1cc(C(=O)Nc2ccc(F)cc2F)no1,101
9,CC(C)c1nnc(NC(=O)c2cc3cc(Br)ccc3oc2=O)s1,99.5
10,CCCC(=O)Nc1cccc(-c2nc3ccccc3c(=O)o2)c1,107
11,O=C(Oc1ccc(/C=N/O)cc1)c1ccccc1Cl,98.6
12,CN1C(=O)/C(=C/c2cccc(Cl)c2)Sc2ccc(C(=O)N3CCCC3)cc21,80
13,O=C(NCCN1C(=O)S/C(=C\c2ccccc2F)C1=O)C1CCN(S(=O)(=O)c2cccs2)CC1,105
14,O=C(O)CCCCCN1C(=O)/C(=C\c2ccncc2)SC1=S,73.2
15,O=C(COC(=O)CCN1C(=O)/C(=C\C=C\c2ccccc2)SC1=S)Nc1cc(F)ccc1F,109
16,O=C(CC1CC2CCC1C2)NCc1cccs1 (stereo not drawn),99.9
17,CCOc1ccc(-c2cc(CCCC(=O)NCCC(C)C)no2)cc1,84
18,Cc1ccc(N2C(=O)CC(Sc3nccc(C)n3)C2=O)cc1 (stereo not drawn),101
19,Cc1cccc(C2=N/C(=C\c3cccnc3)C(=O)O2)c1,98.2
20,Cc1ccc(-c2noc(CCC(=O)Nc3cccc(C#N)c3)n2)cc1,96.9
21,CCNc1nc(NC(C)(C)C)nc(N2CCCCC2)n1,71.7
22,COc1cc(NC(=O)C/C(C)=N/NC(=O)c2cccs2)c(OC)cc1Cl,95.5
23,O=C(OCC(=O)N1CCCc2ccccc21)c1ccc(S(=O)(=O)C(F)F)cc1,99.6
24,CCOC(=O)COc1ccc2c(c1)C(=O)CC(C)(c1cccnc1)O2 (stereo not drawn),101
25,Cc1occc1C(=O)N/N=C/c1ccc[nH]1,92.1

row,SMILES,viability [%]
1,O=C(Oc1cccc2cccnc12)c1ccc2c(c1)OCCO2,78.9
2,O=C(N/N=C/c1ccc[nH]1)c1ccc2c(c1)OCO2,110
3,CC(/C=C/c1ccccc1)=N\NC(=O)c1ccc2c(c1)OCCO2,79.4
4,O=C(N/N=C\c1ccccc1OCc1ccccc1)c1ccco1,93.2
5,C/C(=N\NC(=O)c1cccs1)c1ccc2c(c1)OCO2,99.2
6,COCCCn1c(=NC(=O)c2ccccc2)c(C#N)cc2c(=O)n3cccc(C)c3nc21,98.9
7,CCOC(=O)COc1c(-c2ccc(OC)cc2)oc2ccccc2c1=O,93.6
8,O=C1CC(N2CCN(c3ccc(F)cc3)CC2)C(=O)N1Cc1ccccc1 (stereo not drawn),90.4
9,O=C1NCC(O)=C1C=Nc1ccccc1O,86.1
10,COC(=O)c1cccc(COC(=O)c2cc3ccccc3oc2=O)c1,105
11,CN(CCCCOc1ccc(F)cc1)Cc1ccccc1,92.9
12,O=C(Nc1ccn(Cc2ccccc2)n1)c1ccc(F)cc1,96.2
13,O=C(c1ccc([N+](=O)[O-])cc1[N+](=O)[O-])N1CCc2ccccc21,97.2
14,CCOC(=O)c1ccc(COC(=O)c2ccc(-c3nnc(-c4ccccc4)o3)cc2)o1,98
15,CC(/C=C/c1cccc([N+](=O)[O-])c1)=N\NC(=O)c1ccncc1,95.2
16,NC(=O)C1(N2CCCCC2)CCN(C2CC(=O)N(CCc3ccccc3)C2=O)CC1 (stereo not drawn),107
17,COC(CNC(=O)c1ccc2c3c(onc13)-c1ccccc1C2=O)OC,73.8
18,O=[N+]([O-])c1cc(N=Nc2ccc3ccccc3c2)ccc1O,92.2
19,CCCCCCOc1ccc(N2C(=O)CC(N3CCN(C(=O)c4ccco4)CC3)C2=O)cc1 (stereo not drawn),95.4
20,O=C(Oc1ccccc1)c1ccc(NC(=O)c2ccco2)cc1,90.4
21,O=C(/C=C/Nc1ccccc1O)c1ccco1,112
22,Nc1nnc(SCCCC(=O)c2ccc(Br)cc2)s1,94.2
23,CC(=O)c1c(C)n(C)c2ccc(OC(=O)c3ccco3)cc12,95.8
